Test results taken from the supplement of paper PMC6555819.

Assays:
Assay in all cases: PBM binding z-score (relative to random genomic background probes); higher = stronger binding; sequences stand for … in GC…GCGATTGACAGCGTAGAATGAAGG
[1] = system: PPARg:RXRa DBDmut IVT, anti-RXR (DBD mutation: RXRa K156A/R161A, NR concentration 270 nM, RXRa partner concentration 90 nM)
Method in brief: (§1)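 Scanned fluorescence from custom Agilent 4×180K protein-binding microarrays was regression-normalized. Binding z-scores use random background probes as reference. Ligand-free nuclear receptor dimers were incubated on the arrays for 1 h and detected with antibodies against each partner (one per run).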

[2] = system: PPARg:RXRa IVT, anti-PPARg (NR concentration 270 nM, RXRa partner concentration 90 nM)
Method in brief: as §1

[3] = system: PPARg DBDmut:RXRa IVT, anti-PPARg (DBD mutation: PPARg1 K132A/R137A, NR concentration 270 nM, RXRa partner concentration 90 nM)
Method in brief: as §1

[4] = system: PPARg DBDmut IVT, anti-PPARg (DBD mutation: PPARg1 K132A/R137A, NR concentration 270 nM)
Method in brief: as §1

[5] = system: PPARg homodimer (NR concentration 180 nM)
Method in brief: as §1

[6] = system: PXR:RXRa (NR concentration 270 nM, RXRa partner concentration 90 nM)
Method in brief: as §1

[7] = system: PXR homodimer (NR concentration 270 nM)
Method in brief: as §1

[8] = system: RARa:RXR (NR concentration 270 nM, RXRa partner concentration 90 nM)
Method in brief: as §1

[9] = system: RARa homodimer (NR concentration 270 nM)
Method in brief: as §1

[10] = system: RARb:RXRa (NR concentration 270 nM, RXRa partner concentration 90 nM)
Method in brief: as §1

[11] = system: RARb homodimer (NR concentration 270 nM)
Method in brief: as §1

[12] = system: RARg:RXRa (NR concentration 270 nM, RXRa partner concentration 90 nM)
Method in brief: as §1

[13] = system: RARg homodimer (NR concentration 270 nM)
Method in brief: as §1

[14] = system: RXRa DBDmut IVT, anti-RXR (DBD mutation: RXRa K156A/R161A, NR concentration 90 nM)
Method in brief: as §1

[15] = system: RXRa homodimer (NR concentration 180 nM)
Method in brief: as §1

[16] = system: THRa:RXRa (NR concentration 90 nM, RXRa partner concentration 90 nM)
Method in brief: as §1

[17] = system: THRa homodimer (NR concentration 90 nM)
Method in brief: as §1

[18] = system: VDR homodimer (NR concentration 270 nM)
Method in brief: as §1

Sequence | PBM binding z-score [1] | PBM binding z-score [2] | PBM binding z-score [3] | PBM binding z-score [4] | PBM binding z-score [5] | PBM binding z-score [6] | PBM binding z-score [7] | PBM binding z-score [8] | PBM binding z-score [9] | PBM binding z-score [10] | PBM binding z-score [11] | PBM binding z-score [12] | PBM binding z-score [13] | PBM binding z-score [14] | PBM binding z-score [15] | PBM binding z-score [16] | PBM binding z-score [17] | PBM binding z-score [18]
CAGACTGGGGCAGAAAGGTTACCATACCATCCGG | 2.77 | 3.01 | -0.514 | -0.142 | 2.11 | 1.39 | -0.052 | 2.24 | 0.536 | 2.04 | 2.4 | 2.09 | 1.85 | -0.43 | 1.98 | 1.29 | -0.421 | 0.0589
AGTCAAAGTTCATCTAGGTAAGGTAAGATATGCT | 0.598 | 3.32 | 1.53 | 0.676 | 3.1 | 5.24 | 5.75 | 3.9 | 1.68 | 4.91 | 4.03 | 5.32 | 5.79 | 4.64 | 4.38 | 3.19 | 0.886 | 4.84
TAGCCTAGGTCTTTGGGCCAGTATAGTACGCATC | -0.223 | 0.546 | -1.01 | -0.496 | -0.656 | -0.782 | -0.961 | -0.806 | -0.737 | -0.161 | -0.337 | -0.253 | -0.164 | -0.783 | -0.392 | -0.218 | -0.674 | -0.826
CGTCCAAGGTCAAAGGAGGTCAGTGAAGACAGAT | 3.19 | 4.71 | 0.585 | -0.349 | 3.39 | 6.84 | 3.62 | 5.79 | 0.875 | 5.6 | 5.57 | 6.67 | 7.08 | 3.52 | 6.32 | 5.42 | 2.98 | 4.01
GGAACGAGGGCAATGTTGATAGCATCTGTCGACG | 3.67 | 2.77 | 0.286 | -0.167 | 0.467 | 0.63 | 0.108 | 0.572 | -0.191 | 2.13 | 0.983 | 1.08 | 1.66 | 1.93 | 0.843 | 0.966 | -0.016 | 0.72
CCTTACGGGTCACTAACAGGTTATAGCATTTGGA | 2.88 | 3.68 | 1.26 | 0.395 | 2.62 | 3.28 | 0.184 | 4.08 | 1.72 | 3.92 | 3.17 | 5.31 | 4.12 | 2.03 | 4.25 | 2.98 | 0.367 | 1.29
ATCTAAAGGTCGACGAGGTGAGTATACACCGTTT | 0.916 | 2.35 | 0.97 | 0.877 | 1.81 | 3.26 | 0.284 | 3.76 | 1.29 | 3.91 | 3.05 | 4.38 | 4.38 | 1.52 | 4.1 | 3.82 | 0.836 | 1.29
CCTCGGAGGACAACATGAGGTCAGAGCTGCCAGA | 0.44 | 0.437 | -0.816 | -1.02 | 1.69 | 2.8 | 0.437 | 2.67 | 0.194 | 3.04 | 3.88 | 3.49 | 3.52 | 1.15 | 2.13 | 4.08 | 3.51 | 2.43
TCTCGGAGGACACGAAAGATCAGAGCTCGACATC | 1.5 | 0.155 | -0.549 | -1.75 | -1.47 | -0.243 | -0.552 | -0.0104 | -0.742 | 1.17 | 0.303 | 0.634 | 1.18 | 0.716 | 0.321 | 1.2 | 0.159 | -0.53
CAAACTAGGTCACAGCGGTCAAAGTCCGTGCGTA | 8.22 | 8.97 | 2.1 | 1.7 | 2.78 | 3.32 | 1.36 | 3.58 | 1.2 | 4.58 | 4.53 | 5.19 | 5.77 | 1.84 | 3.87 | 3.66 | 1.74 | 2.57
CCGACTGGGGCAGAAAGGGTACCATACCATCCGG | 0.57 | 0.77 | -0.394 | -1.37 | -0.287 | -0.615 | -0.768 | -0.429 | -0.298 | 0.605 | 0.624 | 0.0836 | 0.273 | -1.36 | 0.143 | -0.36 | -0.53 | -0.349
ATCAAAAGGTCGACGAGGTGAGTATACACCGTTT | 0.837 | 2.54 | 1.44 | 1.18 | 2.16 | 3.22 | 0.528 | 3.88 | 1.22 | 4 | 3.3 | 4.4 | 4.08 | 1.52 | 4.69 | 3.9 | 1.05 | 0.947
GGAACGAGGGCATTCGAGTTAATAGCATGGCGAT | 3.25 | 2.26 | -0.564 | -0.5 | 0.00587 | 3.48 | 0.437 | 0.742 | -0.33 | 1.8 | 0.504 | 1.33 | 1.59 | 2.83 | 1.09 | 3.22 | -0.196 | 2.58
GCATATAGTTAATACAAGGTGAAAGTCCGATTGT | 0.418 | 0.597 | 0.14 | 1.15 | 0.564 | 0.322 | 0.372 | 0.691 | 0.956 | 0.235 | 0.847 | 0.222 | 0.365 | 0.966 | 0.312 | 2.89 | 1.18 | -0.0676
CGTCAAAGTTCAACTAAAGTAACGTAAAGCACGC | 0.164 | 2 | 1.4 | 1.46 | 3.19 | 4.82 | 3.3 | 4.03 | 2.17 | 5.28 | 4.13 | 5.9 | 6.97 | 4.67 | 5.02 | 2.61 | 0.0523 | 3.56
